# High-throughput results from PubChem.
# Compounds with a hit are over-represented: about 10% of the library has one in this group of screens.
# Mm-Cpn inhibitor = M. maripaludis TRiC chaperonin inhibition. purified Mm-Cpn ATPase, ADP Transcreener TR-FRET. AID 504842. hit rate 0.031% among 330,000. Potency, µM (doses to about 76.9 µM), for the others: at the highest dose activity, negative = inhibition, most hits filed as inhibitors; also: potency is read from the fitted curve at half-maximal effect; nearly all actives have a fitted effect of over 80% in size
#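 Reaction buffer contained 30 mM Tris pH 7.4, 100 mM KCl, 5 mM MgCl2 and 1 mM DTT. Mm-CPN (25 nM final) hydrolysed 10 uM ATP over 30 min at 37°C; ADP was read by HTRF.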
# G9a inh = inhibitors of human histone lysine methyltransferase G9a | Q96KQ7 | G9a H3K9 monomethylation, AlphaScreen, 2 h | Potency, µM (series often up to 102 µM), inactives show at the top dose activity, negative = inhibition, hits mostly inhibitors | hit rate 8.8% among 350,000 | AID 504332; also: potency is read from the fitted curve at half-maximal effect; nearly all actives have a fitted effect of over 75% in size
# Target sequence (Q96KQ7 913-1193 limits assumed): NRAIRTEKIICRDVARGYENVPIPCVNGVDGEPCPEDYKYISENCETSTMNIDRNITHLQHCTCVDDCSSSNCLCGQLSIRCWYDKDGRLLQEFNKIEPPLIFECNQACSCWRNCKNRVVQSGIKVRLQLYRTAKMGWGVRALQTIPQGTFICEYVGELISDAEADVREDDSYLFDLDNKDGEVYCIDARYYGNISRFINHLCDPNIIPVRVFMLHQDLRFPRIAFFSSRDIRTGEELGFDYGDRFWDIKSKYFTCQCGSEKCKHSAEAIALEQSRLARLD
#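 Quantitative HTS format: methyltransferase activity on a biotin-tagged H3K9 peptide is measured by AlphaScreen, using a rabbit anti-monomethyl-H3K9 antibody with streptavidin donor and anti-IgG acceptor beads. Final levels are 20 nM enzyme, 500 nM peptide, 20 uM SAM; 2 h RT.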
# PLK1 PBD block = PLK1 (human) polo-box domain binding inhibition; P53350; Plk1 PBD binding of FITC phosphopeptide, fluorescence polarization; Potency, µM, inactives show max response, negative = inhibition, most hits filed as inhibitors; hit rate 2.8% among 360,000; AID 720504; also: potency is read from the fitted curve at half-maximal effect; series mostly up to about 57 µM; nearly all actives have a fitted effect of over 65% in size
# VDR inhibitor = vitamin D3 receptor (human) inhibition. P11473. VDR-SRC2-3 peptide fluorescence polarization, 2 h. Potency, µM, inactives show max response, negative = inhibition, most hits filed as inhibitors. hit rate 0.93% among 400,000. AID 504847; also: potency is read from the fitted curve at half-maximal effect
#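 Inhibition of the VDR/SRC2-3 peptide interaction is quantified by fluorescence polarization. Compounds (23 nl, pintool) incubate with the reagents for 2 hours at ambient room temperature.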
# Sfp inh = Sfp phosphopantetheinyl transferase inhibition. Biochemical Sfp PPTase activity, qHTS. Potency, µM, without a hit: largest response in the series, negative = inhibition, usual class: inhibitors. hit rate 3.5% among 310,000;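 also: the enzyme is Sfp with the accession as filed and its product quenches rhodamine fluorescence; potency is read from the fitted curve at half-maximal effect; 0% = enzyme reaction without inhibitor and -100% = no enzyme wells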
#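 With Hepes-Na pH 7.6 buffer containing 10 mM MgCl2, Sfp (15 nM) modified BHQ-2-YbbR (12.5 uM) using rhodamine-CoA (5 uM). Two reads 30 minutes apart at 525/598 nm yielded each well's rate.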
# CCT chaperon mod = cytosolic chaperonin activity modulation; purified chaperonin ATPase assay, HTRF ADP detection, 30 min; activity change, % (no concentration beside the values), hits read low; hit rate 0.3% among 360,000; AID 651819; in the data active = activity change below about -30%
#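 TRiC (40 or 20 nM final, by batch activity) in 30 mM Tris pH 7.4, 100 mM KCl, 5 mM MgCl2, 1 mM DTT was treated with compound at 76 uM single dose, then 10 uM ATP, 30 min at 37 °C. ADP was read by HTRF Transcreener.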
# * marks the source's active call; other numbers are inactive results; ? = inconclusive; . = no result given; [ ] = another dose, or the depositor's remark. Unless noted, calls follow the shape of the dose curve; as a rule, active = well fitted curve in the direction sought with a large enough effect; inconclusive = small, poorly fitted or top-dose-only effect, or another doubt; inactive = no such curve, though single readings can be large; an effect the other way counts as inactive or inconclusive. Unless noted, % is scaled to controls: 0 for no effect and ±100 for the full control effect.
SMILES,Mm-Cpn inhibitor,G9a inh,PLK1 PBD block,VDR inhibitor,Sfp inh,CCT chaperon mod
Cc1ccc(C(=O)Cn2cnc3ccccc3c2=O)cc1,0%,26%[59 µM],30µM*,-9%,1%,-1
O=C(CSc1ccccn1)N1CCN(c2cccc(Cl)c2)CC1,2%,2.8µM*,12µM*,?,50µM*,-3
C[C@@H]1CC[C@H]2[C@H](C)[C@H]3CC[C@H]4C5[C@@H](O)CC6=CC(=O)CC[C@]6(C)[C@H]5C[C@H]4C3C(=O)N2C1 (some centres not stated),.,.,.,-7%,4%,.
N#Cc1c(-n2ncnc2-c2ccccc2C(F)(F)F)sc2c1CCCCC2,.,?,.,-13%,.,.
CCC1OCCC=CC1C (configuration not stated),.,.,.,.,9%,.
CCC(=O)Nc1ccc2c(c1)OCCO2,2%,-2%,-2%,21%,18%,0
N#Cc1c(C(F)(F)F)cc(-c2cccs2)nc1SCC(=O)Nc1ccccc1F,.,?,.,14%,.,.
CCN(CC)S(=O)(=O)c1ccc(N2CCOCC2)c(NC(=O)COc2ccc(Cl)cc2)c1,2%,1%[12.7 µM],-5%,19%,9%,0
COc1cccc(NC(=O)Cn2cc(S(=O)(=O)N3CCCC3)c(S(=O)(=O)N3CCCC3)c2)c1,.,-7%[59 µM],.,7%,.,.
COc1cc(Br)cc(CNc2ccc(F)c([N+](=O)[O-])c2)c1O,1%,45µM*,-2%,20%,25µM*,-2
CC(=O)Nc1ccc(NC(=O)Cc2sc(-c3cccnc3)nc2-c2ccc(C)cc2)cc1,2%,45µM*,8%,9%,10%,-2
Cc1cc(C)cc(NC(=O)N2CCC(CN3CCCCCC3)CC2)c1,.,?,.,11%,.,.
COc1ccc(NC(=O)c2cc3c(=O)n(Cc4cccs4)ccc3nc2C)c(OC)c1,.,-15%[59 µM],.,8%,.,.
COc1ccc(C(=O)Cn2c(Br)nc3c2c(=O)n(C)c(=O)n3C)cc1OC,-1%,14%,-6%,-5%,-24%,0
O=c1oc2ccccc2c(O)c1C=Nc1cccnc1,-5%,50µM*,?,-20%,20%,-1
CCN1/C(=C/c2ccc3cc(C)ccc3[n+]2CC)Sc2ccccc21,-16%,7.9µM*,11%,4%,11µM*,-2
CC(C)NS(=O)(=O)c1ccc2nc(NC(=O)c3cncc(Br)c3)sc2c1,.,?,.,8%,.,.
CCn1cc(C(=O)NC(=S)Nc2ccccc2[N+](=O)[O-])cn1,1%,17%[12.7 µM],?,-19%,79µM*,1
COC(=O)c1ccc(C2/C(=C(/O)c3ccc4c(c3)CC(C)O4)C(=O)C(=O)N2CCN2CCOCC2)cc1 (configuration not stated),-3%,50µM*,-12%,-22%,-8%,0
C=Cc1ccc(Cn2c(C)c(CNCc3ccc(SC)cc3)c(C(=O)O)c2C)cc1,.,-4%[59 µM],.,5%,.,.
Clc1ccc(-c2csc(N/N=C\c3cccnc3)n2)cc1,0%,10µM*,1%,-10%,56µM*,1
CCN(CC)C(=O)Cn1c(SCC(=O)Nc2ccc(C)c(C)c2)nc2ccccc21,.,23%[59 µM],.,-1%,.,.
Cc1ccc2oc(=O)c3cc(C(=O)NCCCN4CCc5ccccc5C4)sc3c2c1,2%,32µM*,-5%,-2%,2%,0
O=C(COc1ccccc1[N+](=O)[O-])N/N=C/C=C/c1ccco1,-2%,40µM*,-8%,-6%,50µM*,-3
CC(C)(C)C(=O)Nc1ccc(NC(=O)C(C)(C)C)cc1,4%,.,-25%,-9%,24%,-1
O=S(=O)(c1ccc(F)cc1)N1CN(Cc2ccco2)c2nc3ccccc3nc21,-3%,11µM*,-16%,-2%,56µM*,-7
CCOc1ccc(-n2c(Cc3cc(=O)[nH]c(=O)[nH]3)nnc2SCC)cc1,-1%,?,-4%,12%,3%,-1
COc1ccc(/C=C2/CCc3ccccc3C2=O)cc1CN1CCOCC1,0%,?,-10%,-5%,1%,-4
